Screens from PubChem BioAssay.
HTT aggregate = reduces HttQ103-GFP aggregates in PC12 cells. PC12 HttQ103-GFP aggregates, Acumen cytometry, 40 h. Potency, µM (series often up to 46.1 µM), without a hit: top-dose activity change, negative = inhibition, most hits filed as inhibitors. actives 1.1% (n = 220,000); also: potency is read from the fitted curve at half-maximal effect; % is scaled to controls: 0 for no effect and ±100 for the full control effect; nearly all actives have a fitted effect of over 60% in size
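Ecdysone-promoter PC12 model expressing HTT exon 1 Q103 fused to GFP, induced by tebufenozide at 100 nM final. Compounds titrated; aggregates sized 1–25 µm scored on a 488 nm laser cytometer.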
HTT cytoprotect = cytoprotection in Huntington HTT-Q103 PC12 cell model; Potency, µM (top dose mostly 56.4 µM), for inactives: cytoprotection (ATP increase), usual class: activators; PC12 HTT-Q103 induced, cytoprotection, ATP luminescence, 40 h; actives 0.14% (n = 230,000); also: potency is read from the fitted curve at half-maximal effect; % of control where 0% means no effect; nearly all actives have a fitted effect of over 45% in size
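PC12 cells stably carrying ecdysone-inducible Htt exon 1 (Q103)–GFP were induced with 100 nM tebufenozide (final) alongside library compounds in a dose series. Cytoprotection was scored as retained ATP by ATPlite luminescence.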
ALDH1A1 inh = blocks purified human ALDH1A1 activity | P00352 | Purified ALDH1A1, NADH fluorescence, propionaldehyde substrate | Potency, µM (top dose mostly 75.3 µM), inactives show at the top dose activity, negative = inhibition, most hits filed as inhibitors | actives 7.3% (n = 220,000); active = well fitted inhibition curve with a large enough effect, not every such curve was filed as active; inconclusive = small, poorly fitted or top-dose-only effect, or another doubt; inactive = no such curve, though single readings can be large or run the other way;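 also: potency is read from the fitted curve at half-maximal effect; plate controls were no enzyme wells and a reference inhibitor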
CBFb RUNX1 block = CBF-beta/RUNX1 interaction disruption; Potency, µM (series often up to 59.8 µM), without a hit: at the highest dose activity, negative = inhibition, actives largely listed as inhibitors; AlphaScreen CBFb-His/RUNX1-biotin binding, biochemical; AID 1477; Q01196+Q13951; 230,000 tested, under 10 active; also: % of control where 0% means no effect
Target sequence (Q01196 whole entry, looked up): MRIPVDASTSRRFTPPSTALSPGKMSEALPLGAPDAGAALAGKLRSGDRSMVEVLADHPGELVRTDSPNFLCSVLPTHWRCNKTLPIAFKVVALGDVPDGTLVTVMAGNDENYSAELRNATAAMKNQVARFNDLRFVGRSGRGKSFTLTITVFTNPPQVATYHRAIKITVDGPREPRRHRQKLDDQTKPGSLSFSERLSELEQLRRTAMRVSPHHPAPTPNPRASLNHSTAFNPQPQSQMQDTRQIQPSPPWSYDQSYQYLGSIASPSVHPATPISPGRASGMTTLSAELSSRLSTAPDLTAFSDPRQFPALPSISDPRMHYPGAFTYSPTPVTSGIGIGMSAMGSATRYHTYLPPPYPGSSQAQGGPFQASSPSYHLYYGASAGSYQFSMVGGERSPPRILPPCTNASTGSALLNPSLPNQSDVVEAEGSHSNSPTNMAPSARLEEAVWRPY
Target sequence (Q13951 whole entry, looked up): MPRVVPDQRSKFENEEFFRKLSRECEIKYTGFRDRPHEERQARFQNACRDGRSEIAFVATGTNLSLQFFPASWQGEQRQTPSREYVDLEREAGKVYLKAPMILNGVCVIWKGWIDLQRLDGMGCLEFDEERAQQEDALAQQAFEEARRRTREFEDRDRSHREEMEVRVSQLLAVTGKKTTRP
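Room-temperature protein-protein interaction test with 30 nM each of His-tagged CBF-beta and biotinylated RUNX1, 15 min with compound, then 90 min with nickel plus streptavidin beads. Signal read in AlphaScreen mode.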
PNC assembly inh = perinucleolar compartment assembly inhibition; PC3M PTB-GFP, PNC prevalence imaging, 16 h; hits give low values; activity change (PNC), negative = inhibition, % at 10 µM; actives 3.1% (n = 140,000); AID 2417;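 active = readout at or below -70, meaning at least 70% loss of cells showing the perinucleolar compartment, a nuclear body marking cancer cells; inconclusive = readout between -30 and a set limit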;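 also: plate controls were DMSO wells for no effect and camptothecin positive control wells for full effect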
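Compounds are pinned in duplicate onto adhered PC3M cells stably expressing GFP-tagged PTB and incubated 16 h at 37 C. Cells are then fixed, nuclei stained with Hoechst, and PNC-positive cells counted.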
HPGD inh = inhibitors of human 15-hydroxyprostaglandin dehydrogenase (HPGD) | P15428 | purified HPGD, NADH fluorescence kinetic, PGE2 substrate | Potency, µM, without a hit: at the top dose activity change, negative = inhibition, actives largely listed as inhibitors | actives 4.3% (n = 150,000); active = well fitted inhibition curve with a large enough effect, not every such curve was filed as active; inconclusive = small, poorly fitted or top-dose-only effect, or another doubt; inactive = no such curve, though single readings can be large or run the other way; also: potency is read from the fitted curve at half-maximal effect; % is scaled to controls: 0 for no effect and ±100 for the full control effect
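NADH formation kinetics: reaction with 30 uM PGE2 and 1 mM NAD+ (final), 20 nM enzyme, Tris-HCl pH 8 with Tween 20, after 15 min compound preincubation at room temperature. Fluorescence change, last versus first of five reads.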
* hit, by the source's call; ? = inconclusive; . = no result given; [ ] = remark or other dose. Only some compounds are listed: those with a hit (about 11% of all), similar ones and a draw of the others. Unless noted, calls follow the shape of the dose curve; as a rule, active = well fitted curve in the direction sought with a large enough effect; inconclusive = small, poorly fitted or top-dose-only effect, or another doubt; inactive = no such curve, though single readings can be large; an effect the other way counts as inactive or inconclusive.

SMILES | HTT aggregate | HTT cytoprotect | ALDH1A1 inh | CBFb RUNX1 block | PNC assembly inh | HPGD inh
Cc1ccc(C(=O)OCC2OC3OC(C)(C)OC3C2O)cc1 (stereo not drawn) | -5% | -8%[10 µM] | 0% | -2% | -30 | 4µM*
COc1cc2[nH]c(=S)nc(NCc3cccs3)c2cc1OC | -22% | -10% | 11µM* | -4% | . | .
O=S(=O)(Nc1cc2nc3ccccc3nc2n1Cc1ccccc1)c1ccc(Cl)cc1 | ? | -44%[10 µM] | ? | 8% | -26 | -18%
Cc1cc(N2CCCCC2)nc(N2CCCCC2)n1 | 25% | -24% | 2% | -9% | . | .
O=C(N/N=C/c1ccc([N+](=O)[O-])cc1)c1ccc2nc[nH]c2c1 | -12% | 4% | 6.3µM* | 3% | -88* | -10%
O=c1c2ccccc2[nH]c(=S)n1Cc1ccc2c(c1)OCO2 | -14% | -12% | 4% | 3% | . | .
CC(=C1C(=O)c2ccccc2C1=O)N1CCN(CCN=CC2=C(O)CC(C)(C)CC2=O)CC1 | -5% | . | 14µM* | 2% | 31 | -4%
O=C(Nc1ccccc1)Nc1ccc(S(=O)(=O)N2CCCCC2)cc1 | 13µM* | 11%[10 µM] | ? | 9% | ? | -8%
COc1ncc2nc(-c3cn(C)c4ccccc34)c(=O)n(-c3ccccc3)c2n1 | . | 26% | 5% | . | . | .
CCC(C)(C(=O)NC1CCCC1)N(Cc1cccs1)C(C)=O (stereo not drawn) | 2% | 17%[10 µM] | 2% | 6% | -100* | -9%
COc1ccc(NC2=NCC(Cc3ccc(Br)cc3)S2)cc1 (stereo not drawn) | 1% | . | -4% | -6% | -92* | -25%
N/N=C1/c2ccccc2N[C@H]1OC(=O)Nc1cccc(Cl)c1 | . | 6%[10 µM] | 23%[13.5 µM] | . | . | -5%
Cc1ccc(C2CC2c2n[nH]c(=S)n2-c2ccc(C)cc2)cc1 (stereo not drawn) | 21% | 4% | ? | -5% | -27 | ?
CCOC(=O)C1=C(SCC)c2cc3c(n2C1=O)CCCC3 | 31% | 4%[10 µM] | ? | -27% | -23 | -5%
CSCC[C@H](NC(=O)[C@H](Cc1ccccc1)NC[C@@H](NC[C@@H](N)CS)C(C)C)C(=O)O | . | 7% | -10% | ? | . | .
Cc1cc(C)nc(N/N=C/C2=C(N3CCOCC3)C(=C\c3ccc(Cl)cc3)/CC2)n1 | 27% | 2%[10 µM] | 16µM* | 8% | 28 | -12%
COc1ccc(C(C)=O)cc1CSCCC(=O)O | 17% | 18% | -5% | 5% | 49 | 28µM*
CCCCCCCCNC(=S)NCCN1CCCCC1 | -23% | -42% | -7% | -1% | . | .
Cc1ccc(F)c(NC=C2C(=O)OC(C)(C)OC2=O)c1 | -5% | -5% | 10µM* | 3% | 24 | -27%
O=C(CN1CCN(c2ccccn2)CC1)N1c2ccccc2Sc2ccc(C(F)(F)F)cc21 | -5%[9.22 µM] | -34% | 7.9µM* | 1% | -114* | -15%
CCOC(=O)c1cc(C)sc1/N=C/C1C(=O)CC(C)(C)CC1=O | 0% | . | 13µM* | 3% | ? | -2%
COC(=O)C1=CN(Cc2cccs2)C=C(C(=O)OC)C1c1cccc(Cl)c1 | -27% | 22%[10 µM] | ? | ? | . | .
O=C(CCNS(=O)(=O)c1cccc2nonc12)NCc1cccs1 | -8% | -14% | 20µM* | 1% | 52 | -17%
Cc1cc(C)nc(SCC(=O)Nc2ccc(S(=O)(=O)N3CCCCC3)cc2)n1 | -17% | -4% | -12% | -2% | 18 | -18%
CC(C)CNC(=O)CSc1nnc(-c2cccc(S(=O)(=O)N3CCCCC3)c2)o1 | 20% | -3% | 2% | 1% | -128* | -22%
CN1CCN(C(c2cccc(C(F)(F)F)c2)c2nnnn2Cc2ccccc2)CC1 (stereo not drawn) | -8% | 3% | 10% | 2% | 7 | -3%
COCCn1nc2cc(C(=O)NCc3cc(C(F)(F)F)cc(C(F)(F)F)c3)ccc2c1OC | 24% | 0.71µM* | ? | 11% | -9 | ?
